Screens (PubChem)
RPL19A TOR yeast = modulators of TOR pathway RPL19A-GFP in S. cerevisiae; S. cerevisiae RPL19A-GFP strain, flow cytometry, 3 h; active compounds read low; percent response vs DMSO, % at 10 µM; 330,000 tested, 0.3% active; AID 2025;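 active = percent response vs DMSO below 50%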;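 also: median channel GFP fluorescence of the barcoded RPL19A-GFP strain; ratio of sample median GFP to plate DMSO average so 100% = DMSO; lower means less RPL19A-GFP as with rapamycin TOR inhibition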
LAP4 TOR yeast = modulators of TOR pathway LAP4-GFP in S. cerevisiae; S. cerevisiae LAP4-GFP multiplex, flow cytometry GFP, 3 h; median GFP as percent of DMSO wells; GFP response vs DMSO, % at 10 µM; 320,000 tested, 0.34% active;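 active = GFP response vs DMSO above a set limit, about the screen mean plus 3 SD, cut at about 150% in these data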
CIT2-GFP yeast = alters CIT2-GFP fluorescence in TOR pathway yeast screen; S. cerevisiae CIT2-GFP strain, flow cytometry, 3 h; 100 means same as DMSO wells; GFP response vs DMSO, % at 10 µM; 320,000 tested, 0.065% active; AID 2029;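 active = GFP response relative to DMSO above a set limit, near the screen mean plus 3 SD, cut at about 150% in these data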;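 also: ratio of well median GFP fluorescence to mean of DMSO wells on the plate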
MEP2 TOR yeast = modulators of TOR pathway MEP2-GFP in S. cerevisiae. S. cerevisiae MEP2-GFP strain, flow cytometry GFP, 3 h; 100% = DMSO control level. GFP response vs DMSO, % at 10 µM. 330,000 tested, 0.51% active. AID 2016;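 active = GFP response versus DMSO above a set limit, roughly screen mean plus 3 SD, cut at about 180% in these data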;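 also: median GFP fluorescence of the barcode-gated MEP2-GFP cells per well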
AGP1-GFP MLPCN = modulators of TOR pathway AGP1-GFP in S. cerevisiae; S. cerevisiae AGP1-GFP multiplex flow cytometry, 3 h; GFP as percent of DMSO wells; GFP response vs DMSO, % at 10 µM; 320,000 tested, 0.02% active;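 active = GFP response relative to DMSO above a set limit, near screen average plus 3 SD, cut at about 150% in these data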;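 also: median GFP channel fluorescence of the gated AGP1 strain per well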
LAP4-GFP pick2 = reconfirmed LAP4-GFP TOR pathway modulator in yeast. shares compounds with LAP4 TOR yeast. 590 tested, 20% active. GFP response vs DMSO, % at 10 µM. S. cerevisiae LAP4-GFP strain, flow cytometry GFP, 3 h;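 active = GFP signal as percent of the solvent control above about 150%, meaning raised reporter expression, limit read from the data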;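 also: ratio of well median GFP fluorescence to plate DMSO mean so 100% = DMSO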
MEP2-GFP pick2 = yeast MEP2-GFP modulation, second cherry pick. shares compounds with LAP4 TOR yeast. S. cerevisiae MEP2-GFP strain, flow cytometry GFP, 3 h. GFP response vs DMSO, % at 10 µM. 590 tested, 10% active. AID 2622;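 active = GFP signal above 150% of the solvent control wells, that is a rise of more than half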;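 also: median channel GFP fluorescence of all gated yeast cells per well; ratio of median GFP to plate DMSO average so 100% = DMSO level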
RPL19A-GFP pick2 = yeast RPL19A-GFP TOR reporter modulation, second cherry pick; GFP response vs DMSO, % at 10 µM; shares compounds with LAP4 TOR yeast; 590 tested, 3% active; S. cerevisiae RPL19A-GFP strain, flow cytometry GFP, 3 h; active compounds read low; 100% means same as DMSO wells; AID 2623;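 active = under 65% GFP response relative to DMSO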;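 also: median GFP channel fluorescence per well over the all cells gate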
CIT2-GFP pick2 = second confirmation of modulators of TOR reporter CIT2-GFP in yeast; AID 2624; GFP response vs DMSO, % at 10 µM; S. cerevisiae CIT2-GFP strain, flow cytometry GFP, 3 h; DMSO control wells read 100%; 590 tested, 8% active; shares compounds with LAP4 TOR yeast;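 active = GFP response vs DMSO above about 150%, limit read from the data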;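 also: median green fluorescence per well over all gated yeast cells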
AGP1-GFP pick2 = second confirmation of modulators of TOR reporter AGP1-GFP in yeast; shares compounds with LAP4 TOR yeast; S. cerevisiae AGP1-GFP strain, flow cytometry GFP, 3 h; percent response vs DMSO, % at 10 µM; 590 tested, under 10 active; AID 2643;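 active = over 150 percent of DMSO response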;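 also: median GFP channel fluorescence over all cells without mother daughter split; sample median GFP divided by mean DMSO control so 100% equals DMSO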
Yeast autofluor = compound is autofluorescent in yeast s288c cells | shares compounds with LAP4 TOR yeast | S. cerevisiae s288c, 520 nm autofluorescence, flow cytometry, 3 h; active compounds read high; zero means same as solvent-only cells | fluorescence change (kMESF span) at 33 µM | 610 tested, under 10 active | AID 2757;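 active = fluorescence span over the dose series, or activity score, above about 33, limit read from the data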
Yeast autofl DR = TOR screen hit shows autofluorescence in yeast s288c; AID 488829; 110 tested, under 10 active; fluorescence change (span) at 33 µM; shares compounds with LAP4 TOR yeast; S. cerevisiae s288c parental, compound autofluorescence, flow cytometry, 3 h;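 active = fluorescence change span, or the activity score built from it, above 25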
TORC1 bypass gr = compounds blocking wildtype yeast growth but not TORC1 bypass cells | shares compounds with LAP4 TOR yeast | S. cerevisiae BY4741 spot growth rating, 48-72 h; active compounds read low | growth rating (0-3) at 30 µM | 120 tested, under 10 active | AID 504456;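 active = growth rating at most 1 for wild type yeast while the TORC1 bypass strain still grows fully, rated 3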
An asterisk follows results filed as active. Rows were chosen to be rich in hits. Some 0.92% of all compounds tested hit in one or more screens of this group.

`CCCn1cc(S(=O)(=O)c2ccccc2)c(=O)c2cc(F)c(N3CCN(C)CC3)cc21` gave RPL19A TOR yeast 93, LAP4 TOR yeast 94, CIT2-GFP yeast 95, MEP2 TOR yeast 92 and AGP1-GFP MLPCN 102.
For N#Cc1ccc(CN2CCN(C(=O)c3cc(Cl)c4c(c3)OCCO4)CC2)cc1 the results were RPL19A TOR yeast 99, LAP4 TOR yeast 109, CIT2-GFP yeast 94, MEP2 TOR yeast 100 and AGP1-GFP MLPCN 102.
CCN(c1ccccc1)S(=O)(=O)c1ccc(OC)c(NC(=O)c2cc(F)c(F)c(F)c2F)c1 was read as RPL19A TOR yeast 95, LAP4 TOR yeast 177*, CIT2-GFP yeast 93, MEP2 TOR yeast 114, AGP1-GFP MLPCN 117, LAP4-GFP pick2 100, MEP2-GFP pick2 100, RPL19A-GFP pick2 101, CIT2-GFP pick2 98 and AGP1-GFP pick2 97.
Screening COc1cccc2c1Oc1ncccc1N(C(=O)CCC(=O)NCc1ccc(C)cc1)C2 returned RPL19A TOR yeast 93, LAP4 TOR yeast 94, CIT2-GFP yeast 91, MEP2 TOR yeast 92 and AGP1-GFP MLPCN 100.
Screening O=C(O)c1cccc(-n2cccc2/C=C/[N+](=O)[O-])c1 returned RPL19A TOR yeast 94, LAP4 TOR yeast 163*, CIT2-GFP yeast 92, MEP2 TOR yeast 94, AGP1-GFP MLPCN 103, LAP4-GFP pick2 110, MEP2-GFP pick2 100, RPL19A-GFP pick2 104, CIT2-GFP pick2 117 and AGP1-GFP pick2 103.
Screening COc1cccc(CNC(=O)CC2C(=O)NCCN2Cc2ccoc2)c1OC (stereo unspecified) returned RPL19A TOR yeast 100, LAP4 TOR yeast 109, CIT2-GFP yeast 93, MEP2 TOR yeast 101 and AGP1-GFP MLPCN 101.
O=C1C=C(/C=C/c2ccccc2)C[C@@H](c2ccc3c(c2)OCO3)C1 was read as RPL19A TOR yeast 101, LAP4 TOR yeast 110, CIT2-GFP yeast 88, MEP2 TOR yeast 94 and AGP1-GFP MLPCN 94.
Screening NS(=O)(=O)c1ccc(CCNC(=O)C(=O)c2cn(CC(=O)N3CCOCC3)c3ccccc23)cc1 returned RPL19A TOR yeast 99, LAP4 TOR yeast 104, CIT2-GFP yeast 171*, MEP2 TOR yeast 113, AGP1-GFP MLPCN 109, LAP4-GFP pick2 103, MEP2-GFP pick2 102, RPL19A-GFP pick2 99, CIT2-GFP pick2 106 and AGP1-GFP pick2 99.
`N/C(=N\OC(=O)c1cc(Br)ccc1Cl)c1ccccn1` gave RPL19A TOR yeast 89, LAP4 TOR yeast 208*, CIT2-GFP yeast 117, MEP2 TOR yeast 104, AGP1-GFP MLPCN 90 and Yeast autofluor 1.2.
For C#CCOCCOCCOCCNc1nc(N2CCN(C(=O)CCCCCCCCCCNC(=O)[C@H]([C@@H](C)CC)n3cc(CCCCCN)nn3)CC2)nc(N2CCN(C(=O)CCCCCCCCCCNC(=O)[C@H]([C@@H](C)CC)n3cc(CCCCN=C(N)N)nn3)CC2)n1 the results were RPL19A TOR yeast 89, LAP4 TOR yeast 128, CIT2-GFP yeast 84, MEP2 TOR yeast 87 and AGP1-GFP MLPCN 76.
For CCN(CC(=O)NCc1ccc(Cl)cc1)C(=O)CCc1ccccc1 the results were RPL19A TOR yeast 104, LAP4 TOR yeast 93, CIT2-GFP yeast 93, MEP2 TOR yeast 97 and AGP1-GFP MLPCN 96.
COc1ccccc1[C@]1(C)ON(c2ccccc2C(F)(F)F)C1=O was read as RPL19A TOR yeast 92, LAP4 TOR yeast 156*, CIT2-GFP yeast 89, MEP2 TOR yeast 89, AGP1-GFP MLPCN 87, LAP4-GFP pick2 150*, MEP2-GFP pick2 110, RPL19A-GFP pick2 100, CIT2-GFP pick2 107, AGP1-GFP pick2 100 and Yeast autofluor 0.3.
Screening Cc1ccc(Cl)cc1NC(=O)Cn1c(C)csc1=O returned RPL19A TOR yeast 105, LAP4 TOR yeast 124, CIT2-GFP yeast 103, MEP2 TOR yeast 112 and AGP1-GFP MLPCN 104.
CC(C)(C)n1nc(-c2ccc(Cl)cc2)c2c(N)ncnc21 was read as RPL19A TOR yeast 43*, LAP4 TOR yeast 182*, CIT2-GFP yeast 43, MEP2 TOR yeast 106, AGP1-GFP MLPCN 83, Yeast autofluor -1, Yeast autofl DR 0.32 and TORC1 bypass gr 3.
For Cc1ccc(C(=O)/C=C/C(=O)c2ccc(C)cc2)cc1 the results were RPL19A TOR yeast 97, LAP4 TOR yeast 168*, CIT2-GFP yeast 93, MEP2 TOR yeast 93, AGP1-GFP MLPCN 84 and Yeast autofluor 0.61.
O=C(N/N=C/c1ccc(OCC(=O)N2CCCCC2)cc1)c1ccccc1O was read as RPL19A TOR yeast 94, LAP4 TOR yeast 95, CIT2-GFP yeast 90, MEP2 TOR yeast 96 and AGP1-GFP MLPCN 95.
CCC(=O)Nc1nnc(S(=O)(=O)N(CC)c2cc(C)cc(C)c2)s1 was read as RPL19A TOR yeast 116, LAP4 TOR yeast 101, CIT2-GFP yeast 102, MEP2 TOR yeast 111 and AGP1-GFP MLPCN 111.
Screening COc1ccc(C(=O)/C=C2/C(=O)Nc3ccccc32)cc1OC returned RPL19A TOR yeast 108, LAP4 TOR yeast 95, CIT2-GFP yeast 102, MEP2 TOR yeast 103, AGP1-GFP MLPCN 105 and Yeast autofluor -2.1.
